# Assay results taken from PMC11062922 (Nature Chemical Biology, 2023).
# Where two headings read alike, the source gives them in different places.
# Legend:
# Design in all cases: species or system human, MV4-11 + K-562 + COLO205 + SK-N-BE2 + OVCAR-8
# ADRBK1 = details: read-out: apparent Kd; compound concentrations:100 nM and 1000 nM (sheet 'Samples'); n = 1
# COX5A = details: read-out: apparent Kd, n = 1
# EPHA7 = details: read-out: apparent Kd; compound concentrations:100 nM and 1000 nM (sheet 'Samples'); n = 1
# PIK3CB = details: read-out: apparent Kd; compound concentrations:100 nM and 1000 nM (sheet 'Samples'); n = 1
# ADK = details: read-out: apparent Kd, n = 1
# AURKA = details: read-out: apparent Kd; compound concentrations:100 nM and 1000 nM (sheet 'Samples'); n = 1
# CDC42BPA = details: read-out: apparent Kd; compound concentrations:100 nM and 1000 nM (sheet 'Samples'); n = 1
# CDC42BPB = details: read-out: apparent Kd; compound concentrations:100 nM and 1000 nM (sheet 'Samples'); n = 1
# CDC42BPG = details: read-out: apparent Kd; compound concentrations:100 nM and 1000 nM (sheet 'Samples'); n = 1
# CDK6 = details: read-out: apparent Kd; compound concentrations:100 nM and 1000 nM (sheet 'Samples'); n = 1
# CDKL5 = details: read-out: apparent Kd; compound concentrations:100 nM and 1000 nM (sheet 'Samples'); n = 1
# CHEK1 = details: read-out: apparent Kd; compound concentrations:100 nM and 1000 nM (sheet 'Samples'); n = 1
# CSNK1G1 = details: read-out: apparent Kd; compound concentrations:100 nM and 1000 nM (sheet 'Samples'); n = 1
# FN3KRP = details: read-out: apparent Kd; compound concentrations:100 nM and 1000 nM (sheet 'Samples'); n = 1
# MTHFD1 = details: read-out: apparent Kd; compound concentrations:100 nM and 1000 nM (sheet 'Samples'); n = 1
# NUAK1 = details: read-out: apparent Kd; compound concentrations:100 nM and 1000 nM (sheet 'Samples'); n = 1
# NUAK2 = details: read-out: apparent Kd; compound concentrations:100 nM and 1000 nM (sheet 'Samples'); n = 1
# PDXK = details: read-out: apparent Kd; compound concentrations:100 nM and 1000 nM (sheet 'Samples'); n = 1
# PKN1 = details: read-out: apparent Kd; compound concentrations:100 nM and 1000 nM (sheet 'Samples'); n = 1
# PKN2 = details: read-out: apparent Kd; compound concentrations:100 nM and 1000 nM (sheet 'Samples'); n = 1
# PRKAA1 = details: read-out: apparent Kd; compound concentrations:100 nM and 1000 nM (sheet 'Samples'); n = 1
# PRKACA = details: read-out: apparent Kd; compound concentrations: 100 nM and 1000 nM (sheet 'Samples'), CATDS: 9.7859849759824202E-2; n = 1
# PRKACB = details: read-out: apparent Kd; compound concentrations:100 nM and 1000 nM (sheet 'Samples'); n = 1
# PRKAG1 = details: read-out: apparent Kd; compound concentrations:100 nM and 1000 nM (sheet 'Samples'); n = 1
# PRKAG2 = details: read-out: apparent Kd; compound concentrations:100 nM and 1000 nM (sheet 'Samples'); n = 1
# PRKCA = details: read-out: apparent Kd; compound concentrations:100 nM and 1000 nM (sheet 'Samples'); n = 1
# PRKCB = details: read-out: apparent Kd; compound concentrations:100 nM and 1000 nM (sheet 'Samples'); n = 1
# PRKCD = details: read-out: apparent Kd; compound concentrations:100 nM and 1000 nM (sheet 'Samples'); n = 1
# PRKCQ = details: read-out: apparent Kd; compound concentrations:100 nM and 1000 nM (sheet 'Samples'); n = 1
# PRKG1 = details: read-out: apparent Kd; compound concentrations:100 nM and 1000 nM (sheet 'Samples'); n = 1
# PRKX;PRKY = details: read-out: apparent Kd; compound concentrations:100 nM and 1000 nM (sheet 'Samples'); n = 1
# ROCK1 = details: read-out: apparent Kd; compound concentrations:100 nM and 1000 nM (sheet 'Samples'); n = 1
# ROCK2 = details: read-out: apparent Kd; compound concentrations:100 nM and 1000 nM (sheet 'Samples'); n = 1
# RPS6KA5 = details: read-out: apparent Kd; compound concentrations:100 nM and 1000 nM (sheet 'Samples'); n = 1
# RPS6KB1 = details: read-out: apparent Kd; compound concentrations:100 nM and 1000 nM (sheet 'Samples'); n = 1
# AKT2 = details: read-out: apparent Kd; compound concentrations:100 nM and 1000 nM (sheet 'Samples'); n = 1
# AKT3 = details: read-out: apparent Kd; compound concentrations:100 nM and 1000 nM (sheet 'Samples'); n = 1
# NQO1 = details: read-out: apparent Kd; compound concentrations:100 nM and 1000 nM (sheet 'Samples'); n = 1
# PRKCI = details: read-out: apparent Kd; compound concentrations:100 nM and 1000 nM (sheet 'Samples'); n = 1
# TTN = details: read-out: apparent Kd; compound concentrations:100 nM and 1000 nM (sheet 'Samples'); n = 1
# AKT1 = details: read-out: apparent Kd; compound concentrations:100 nM and 1000 nM (sheet 'Samples'); n = 1
# MAP2K3 = details: read-out: apparent Kd; compound concentrations:100 nM and 1000 nM (sheet 'Samples'); n = 1
# MAPK10 = details: read-out: apparent Kd; compound concentrations:100 nM and 1000 nM (sheet 'Samples'); n = 1
# MAPK11 = details: read-out: apparent Kd; compound concentrations:100 nM and 1000 nM (sheet 'Samples'); n = 1
# MAPK9 = details: read-out: apparent Kd; compound concentrations:100 nM and 1000 nM (sheet 'Samples'); n = 1
# MAPKAPK2 = details: read-out: apparent Kd; compound concentrations:100 nM and 1000 nM (sheet 'Samples'); n = 1
# ADCK5 = details: read-out: apparent Kd; compound concentrations:100 nM and 1000 nM (sheet 'Samples'); n = 1
# CDK4 = details: read-out: apparent Kd; compound concentrations:100 nM and 1000 nM (sheet 'Samples'); n = 1
# DDR1 = details: read-out: apparent Kd; compound concentrations:100 nM and 1000 nM (sheet 'Samples'); n = 1
# MAP2K2 = details: read-out: apparent Kd; compound concentrations:100 nM and 1000 nM (sheet 'Samples'); n = 1
# NNT = details: read-out: apparent Kd; compound concentrations:100 nM and 1000 nM (sheet 'Samples'); n = 1
# RIOK2 = details: read-out: apparent Kd; compound concentrations:100 nM and 1000 nM (sheet 'Samples'); n = 1
# STK26 = details: read-out: apparent Kd; compound concentrations:100 nM and 1000 nM (sheet 'Samples'); n = 1
# TP53RK = details: read-out: apparent Kd; compound concentrations:100 nM and 1000 nM (sheet 'Samples'); n = 1
# PIK3CD = details: read-out: apparent Kd; compound concentrations:100 nM and 1000 nM (sheet 'Samples'); n = 1
# MAP2K5 = details: read-out: apparent Kd; compound concentrations:100 nM and 1000 nM (sheet 'Samples'); n = 1
# RIPK3 = details: read-out: apparent Kd; compound concentrations:100 nM and 1000 nM (sheet 'Samples'); n = 1
# [1] = compound concentrations:100 nM and 1000 nM (sheet 'Samples')
structure (smiles),measurement,setting,value
O=c1cc(N2CCOCC2)nc2n(Cc3ccccc3F)ccn12 [GSK2297428A],potency estimated from few doses,ADRBK1,1690 nM
same,potency estimated from few doses,COX5A; [1],1300 nM
same,potency estimated from few doses,EPHA7,1660 nM
same,potency estimated from few doses,PIK3CB,385 nM
O=C(NCCCN1CCOC1=O)c1cnc(NCc2cc(Cl)ccc2Cl)nc1NC1CCCC1 [PFE-PKIS_12],potency estimated from few doses,ADRBK1,1110 nM
O=C(Nc1cccc(-c2nn3ccccc3c2-c2ccnc(Nc3cccc(C(F)(F)F)c3)n2)c1)c1c(F)cccc1F [GSK292658A],potency estimated from few doses,"ADK; compound concentrations: 100 nM and 1000 nM (sheet 'Samples'), CATDS: 0.51902262396373799",1330 nM
same,potency estimated from few doses,"COX5A; compound concentrations: 100 nM and 1000 nM (sheet 'Samples'), CATDS: 0.48232246819666902",1540 nM
COc1ccc(O)c(C(=O)c2ccc(C(=O)O[C@@H]3CCCNC[C@H]3NC(=O)c3ccncc3)cc2)c1F.Cl [RO0480500-002],potency estimated from few doses,ADRBK1,119 nM
same,potency estimated from few doses,AURKA,693 nM
same,potency estimated from few doses,CDC42BPA,413 nM
same,potency estimated from few doses,CDC42BPB,51.3 nM
same,potency estimated from few doses,CDC42BPG,630 nM
same,potency estimated from few doses,CDK6,2090 nM
same,potency estimated from few doses,CDKL5,237 nM
same,potency estimated from few doses,CHEK1,26.5 nM
same,potency estimated from few doses,CSNK1G1,2260 nM
same,potency estimated from few doses,FN3KRP,764 nM
same,potency estimated from few doses,MTHFD1,1020 nM
same,potency estimated from few doses,NUAK1,16.5 nM
same,potency estimated from few doses,NUAK2,150 nM
same,potency estimated from few doses,PDXK,1410 nM
same,potency estimated from few doses,PKN1,116 nM
same,potency estimated from few doses,PKN2,241 nM
same,potency estimated from few doses,PRKAA1,485 nM
same,potency estimated from few doses,PRKACA,12.8 nM
same,potency estimated from few doses,PRKACB,21.1 nM
same,potency estimated from few doses,PRKAG1,1510 nM
same,potency estimated from few doses,PRKAG2,75 nM
same,potency estimated from few doses,PRKCA,227 nM
same,potency estimated from few doses,PRKCB,506 nM
same,potency estimated from few doses,PRKCD,25.7 nM
same,potency estimated from few doses,PRKCQ,769 nM
same,potency estimated from few doses,PRKG1,4.47 nM
same,potency estimated from few doses,PRKX;PRKY,40.2 nM
same,potency estimated from few doses,ROCK1,19.2 nM
same,potency estimated from few doses,ROCK2,19.1 nM
same,potency estimated from few doses,RPS6KA5,75 nM
same,potency estimated from few doses,RPS6KB1,38.6 nM
CCn1c(-c2nonc2N)nc2cnc(Oc3cccc(NC(=O)c4ccc(OCCN5CCOCC5)cc4)c3)cc21.Cl [GSK269962B],potency estimated from few doses,ADRBK1,1480 nM
same,potency estimated from few doses,AKT2,2180 nM
same,potency estimated from few doses,AKT3,1600 nM
same,potency estimated from few doses,NQO1,175 nM
same,potency estimated from few doses,PKN2,1850 nM
same,potency estimated from few doses,PRKCI,1970 nM
same,potency estimated from few doses,PRKG1,70.3 nM
same,potency estimated from few doses,ROCK2,294 nM
same,potency estimated from few doses,RPS6KB1,719 nM
same,potency estimated from few doses,TTN,388 nM
C[C@@H](Cn1ncnn1)Nc1ncc2cc(Oc3ccc(F)cc3F)c(=O)n(C)c2n1 [RO5067310-000],potency estimated from few doses,ADRBK1,2270 nM
same,potency estimated from few doses,AKT1,1750 nM
same,potency estimated from few doses,MAP2K3,1770 nM
same,potency estimated from few doses,MAPK10,424 nM
same,potency estimated from few doses,MAPK11,30.9 nM
same,potency estimated from few doses,MAPK9,265 nM
same,potency estimated from few doses,MAPKAPK2,3.25 nM
COC(=O)Nc1nc2ccc(Oc3ccc(NC(=O)Nc4cc(C(F)(F)F)ccc4F)cc3)cc2n1C.Cl [GW692089A],potency estimated from few doses,ADCK5,1770 nM
same,potency estimated from few doses,ADRBK1,1500 nM
same,potency estimated from few doses,AKT2,2410 nM
same,potency estimated from few doses,CDK4,2200 nM
same,potency estimated from few doses,CDK6,2300 nM
same,potency estimated from few doses,DDR1,1030 nM
same,potency estimated from few doses,MAP2K2,2020 nM
same,potency estimated from few doses,NNT,1910 nM
same,potency estimated from few doses,NQO1,1810 nM
same,potency estimated from few doses,RIOK2,2170 nM
same,potency estimated from few doses,STK26,1760 nM
same,potency estimated from few doses,TP53RK,1400 nM
O=c1cc(N2CCOCC2)nc2n(Cc3cccc4ccccc34)ccn12 [GSK2333389A],potency estimated from few doses,ADK; [1],889 nM
same,potency estimated from few doses,PIK3CB,16.1 nM
same,potency estimated from few doses,PIK3CD,214 nM
same,potency estimated from few doses,RIOK2,1890 nM
Nc1n[nH]c2nnc(-c3ccccc3)cc12 [SB-517389],potency estimated from few doses,ADRBK1,1380 nM
same,potency estimated from few doses,CDK6,1870 nM
O=C(O)C(F)(F)F.O=C(O[C@H]1CN[C@H](C#Cc2cc3ncnc(Nc4ccc(Cc5ccccc5)cc4)c3s2)C1)N1CCOCC1 [GSK238583A],potency estimated from few doses,ADRBK1,1670 nM
same,potency estimated from few doses,AKT2,1770 nM
same,potency estimated from few doses,MAP2K5,646 nM
same,potency estimated from few doses,RIOK2,2420 nM
same,potency estimated from few doses,RIPK3,2260 nM
